Results from the supplement of paper PMC6555819.

Tests used:
Assay in all cases: PBM binding z-score (relative to random genomic background probes); higher = stronger binding; sequences stand for … in GC…GCGATTGACAGCGTAGAATGAAGG
[1] = system: PPARg:RXRa DBDmut IVT, anti-RXR (DBD mutation: RXRa K156A/R161A, NR concentration 270 nM, RXRa partner concentration 90 nM)
Outline: (§1)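 Ligand-free nuclear receptor dimers were applied to custom Agilent 4×180K protein-binding microarrays whose double-stranded probes carried direct-repeat seeds, single-nucleotide variants, half-site ablations and random human genomic background sequences in 34-nt variable regions. Incubation lasted 1 h. Binding z-scores were computed against the random background probes from regression-normalized fluorescence.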

[2] = system: PPARg:RXRa IVT, anti-PPARg (NR concentration 270 nM, RXRa partner concentration 90 nM)
Outline: as §1

[3] = system: PPARg DBDmut:RXRa IVT, anti-PPARg (DBD mutation: PPARg1 K132A/R137A, NR concentration 270 nM, RXRa partner concentration 90 nM)
Outline: as §1

[4] = system: PPARg DBDmut IVT, anti-PPARg (DBD mutation: PPARg1 K132A/R137A, NR concentration 270 nM)
Outline: as §1

[5] = system: PPARg homodimer (NR concentration 180 nM)
Outline: as §1

[6] = system: PXR:RXRa (NR concentration 270 nM, RXRa partner concentration 90 nM)
Outline: as §1

[7] = system: PXR homodimer (NR concentration 270 nM)
Outline: as §1

[8] = system: RARa:RXR (NR concentration 270 nM, RXRa partner concentration 90 nM)
Outline: as §1

[9] = system: RARa homodimer (NR concentration 270 nM)
Outline: as §1

[10] = system: RARb:RXRa (NR concentration 270 nM, RXRa partner concentration 90 nM)
Outline: as §1

Sequence | PBM binding z-score [1] | PBM binding z-score [2] | PBM binding z-score [3] | PBM binding z-score [4] | PBM binding z-score [5] | PBM binding z-score [6] | PBM binding z-score [7] | PBM binding z-score [8] | PBM binding z-score [9] | PBM binding z-score [10]
AGAATGAGGTTAAGATCAGGTAAACAGAATACAT | 2.37 | 2.93 | 1.7 | 0.933 | 0.782 | 1.52 | 0.259 | 2.3 | 0.662 | 1.98
TCTGCTAGGTCACTTGGTCAGCTAACGAGCTGCC | 4.06 | 4.55 | 2.55 | 1.22 | 0.811 | 0.889 | -0.812 | 1.93 | -0.792 | 3.81
GCTTACGGGGCAAAGGTTATAGCATGAATAGAAT | 3.33 | 4.27 | 0.825 | 1.35 | 2.67 | 2.99 | 0.0717 | 4.63 | 0.155 | 2.32
AATACTGGGTCACTAGGCCAGAGTAGGTACGAAT | 6.63 | 7.76 | 5.62 | 2.22 | 1.9 | 0.792 | 0.0229 | 1.53 | 0.983 | 3.19
AGAACAAGGGCACGCTGAGTTGATAGCAGAGTAG | 3.07 | 2.72 | 0.166 | 0.443 | 0.00636 | 0.845 | 0.17 | 0.366 | -0.312 | 2.51
CCTGCTAGGCCAATGGTCAGCTAAAGCAGCTCGC | 0.832 | 0.413 | -1.62 | -1.52 | -0.65 | -0.919 | -0.736 | -0.768 | -0.677 | 0.755
GCAGACAAGTGAAACGCAGGTAACTCAGGGTGGC | -0.601 | -0.398 | -0.525 | -1.2 | -0.82 | -0.683 | -0.723 | -0.207 | -0.732 | -1.75
CAAACTAGGTCACCGGAAGGTCAAAGGCCGCATG | 8.46 | 8.84 | 4.26 | 3.71 | 5.53 | 5.83 | 1.1 | 7.5 | 1.75 | 5.35
ACTTACGGGTCAACGAGGTTTTAGCACGCGTATA | 3.23 | 3.96 | 0.283 | 0.441 | 2.07 | 4.02 | -0.016 | 4.35 | 0.666 | 4.07
TTACCAAGGTGTAAGGTCGTTGATGCACGCCTTG | -0.345 | 1.3 | 0.0676 | -0.033 | 0.125 | 1.1 | 0.267 | 1.38 | -0.417 | 1.09
ATCTCTCGGTAACAAGTTCAGTGAAAGAGAGGAC | -0.852 | 0.6 | 0.792 | 1.21 | 0.807 | 1.46 | 1.77 | 0.694 | 0.38 | 1.49
CCTACTGGGCCAAAAAGGTCTTTGATGCCGATAA | 3.45 | 2.65 | -0.719 | -0.578 | -0.284 | -0.31 | -0.67 | -0.184 | -0.777 | 0.422
TCGAGTAGGTTAGGAGCATTCAGAATGGCGTCGA | 1.4 | 0.397 | -0.907 | -1.2 | -0.371 | -0.392 | -0.58 | -0.181 | -0.978 | 0.0424
TCTTGTAGATCAAAGGTTAAGTAAGCCGAAGCCT | 2.31 | 3.98 | 0.677 | 0.732 | 0.931 | 2.16 | 0.0156 | 3.2 | 0.12 | 2.23
TTACCAAAGTGAAGGTCGTTGATCCCTCTGTAGA | 0.0303 | 0.266 | -1.3 | -0.698 | 0.00936 | 1.15 | 0.234 | 1 | -0.568 | 0.632
AGAATGAGGTTGCCAAAGATCAGGGAAACGCTTG | -0.0771 | -0.145 | -0.469 | -0.747 | -0.291 | 0.0324 | -0.465 | 0.398 | -0.509 | 0.286
CCAGACAGGGGAAAGGTAACTCAGTCTGGTACGC | -0.0945 | 0.279 | -0.482 | -1.01 | 0.356 | 0.0184 | -0.106 | 0.15 | -0.374 | 0.202
ATCTCTAGGTAACCAAGTTCAGTGTATGCCGAAC | 3.75 | 3.04 | 0.877 | 1.39 | 0.882 | 1.9 | 1.95 | 0.828 | 1.09 | 1.08
TCTGGTAGATCAGCAGGTTAAGAAAGCTGGCCAA | 0.973 | -0.29 | -0.344 | -0.477 | -0.534 | -0.014 | -0.669 | 0.363 | -0.495 | 0.127
CCAGACAGGTGAGAGGTAACTCAGTCTGGTACGC | 1.59 | 1.87 | -0.562 | -0.501 | 0.989 | -0.00466 | -0.224 | 0.194 | 0.0236 | 0.78
AATACAGGGTCATCGTAGGCCAGAGAACGCACAG | 3.24 | 4.03 | 1.71 | 1.62 | 2.96 | 5.14 | 0.451 | 5.41 | 1.51 | 4.56
TATACAGGGTCAAAGGCCAGAGGACGAATGTCGA | 1.96 | 4.98 | 2.24 | 2.72 | 3.14 | 4.5 | 0.565 | 5.97 | 0.998 | 4.43
CAGCCTAGGTCAAGGCCAGTATAGGAGGAACGTT | 2.48 | 2.33 | -0.75 | -0.631 | 0.784 | 1.3 | -0.176 | 1.93 | -0.377 | 4.07
TCATATAGGTAAATGCTAGGTGACAGTCCGATCT | 4.18 | 3.05 | 1.51 | 0.754 | 0.369 | 0.559 | 0.133 | 0.861 | 0.862 | 0.403

Sequence | PBM binding z-score [1] | PBM binding z-score [2] | PBM binding z-score [3] | PBM binding z-score [4] | PBM binding z-score [5] | PBM binding z-score [6] | PBM binding z-score [7] | PBM binding z-score [8] | PBM binding z-score [9] | PBM binding z-score [10]
TCTTGTAGATCCAGCAGGTTAAGAAAGCCTGAGT | 1.04 | -0.258 | -0.0441 | -0.28 | -0.955 | 0.35 | 0.226 | 0.259 | -0.051 | 0.133
TCATATTGGTAAAAGGTGAAAGTCGGTGTGGTAA | 2.97 | 2.77 | 1.12 | 2.43 | 2.62 | 1.43 | 0.68 | 2.1 | 2.36 | 2.01
ATACCAAGGTAATCGTGAGGTCGTTGATACTAAC | 0.339 | 0.661 | 0.385 | 0.929 | 0.827 | 2.55 | 1.36 | 2.06 | -0.0819 | 1.07
TAGCCTAGGTCATGGGCCAGTAAACCACGCGAAC | 1.71 | 3.46 | 0.0624 | 0.0351 | 1.25 | 1.83 | -0.321 | 2.72 | -0.171 | 3.98
TCTACTAGTTGAAGGGCAACCGACGAGTCCGTTT | 1.69 | 0.294 | 0.093 | -0.701 | 0.312 | 0.458 | 0.108 | 0.275 | -0.569 | 1.27
ATCGAAAGGTCGAAGATGAGTATACCCACCCGAA | -0.341 | 1.22 | 0.714 | 0.471 | 1.15 | 1.97 | 0.241 | 2.66 | 0.939 | 3.69
CGTCCAAGGTCATCAGGTCAGTGAAAGCGACGTG | 3.92 | 4.54 | 1.13 | -0.42 | 3.58 | 4.88 | 1.66 | 5.46 | 1.46 | 5.43
CCTACTGGGCCATTCAGATGTCATTGATCATATG | 4.47 | 3.44 | -0.00111 | 0.0316 | 0.0941 | -0.564 | -0.799 | -0.682 | -0.198 | 0.127
ATCTGTAGGTAAGACTCAGTTCAGTGAAGAACGC | 1.14 | 0.619 | 1.11 | 1.11 | 0.0779 | 1.18 | 1.28 | 0.421 | 0.498 | 0.161
CTCGAAAGGCCGTGCTCAGGTGAGTATACCAAAC | -0.523 | -0.175 | -0.959 | -0.325 | -1.11 | -0.568 | -0.631 | -0.118 | -0.796 | 1.05
CCTCGGAGGACAACAGGAAGTCAGAGCTGCCAGA | -0.28 | -0.806 | -1.35 | -1.22 | 0.0465 | -0.665 | -0.485 | -0.454 | 0.0942 | 0.863
CCTACTGGGCCAAAGGTCATTGATTCCAATGCTC | 5.22 | 7.01 | 0.541 | 0.177 | 3.56 | 5.31 | 2.33 | 6.35 | 1.33 | 4.46
TCTAGTTGGTCACGGAGGTCAAACACGACGGGTA | 2.37 | 3.95 | 0.658 | 0.77 | 3.43 | 5.11 | 2.87 | 5.16 | 1.13 | 3.9
CAAACTAGGTCACGGGAAGGTCAAAGTCCGCATG | 8.72 | 9.17 | 2.85 | 3.73 | 5.61 | 5.97 | 1.41 | 7.17 | 1.78 | 5.43
CCTCGGGGGACAACAGGAGGTCAGAGCTGCCAGA | 0.622 | 1.99 | 0.461 | 0.197 | 1.34 | 2.74 | 0.253 | 2.8 | 0.259 | 3.16
CGTACAAGGTCATAGGAGGTCAGTGAAGACAGAT | 3.97 | 5.5 | 1.11 | 0.76 | 3.74 | 6.82 | 3.5 | 5.66 | 1.72 | 5.44
TCTAGTTGGTCACGGAGGTCACACAGGACGGGTA | 2.41 | 4.28 | 0.872 | -0.126 | 3.68 | 4.78 | 3.02 | 4.72 | 1.58 | 3.98
ACTAGCTGGTCAGCTGAGGTCACACACAATTCGG | 0.832 | 1.83 | 0.106 | -0.428 | 2.22 | 5.58 | 1.11 | 4.93 | 0.527 | 3.69
TAGCCTAGGTCATTCAGGGGCCAGTATCGAAAGC | 1.77 | 2.83 | 0.988 | -0.403 | 1.28 | 2.47 | 0.344 | 3.36 | -0.599 | 3.67
TCTATTAGTTGAAGGACAACCGACGAGTCCGTTT | 2.84 | 0.286 | 0.961 | 1.19 | 1.31 | 1 | 1.09 | 0.65 | 1.51 | 0.981
ACTAGCAGGCCAAGTTTGGGTCACTCATACAAAG | 1.29 | 1.09 | -0.419 | -0.428 | 0.652 | 0.707 | -0.211 | 1.55 | -0.601 | 1.53
ATATGTACGTTAGCTGGGGTCATTCAGACTAGGC | 0.759 | 1.55 | 1.41 | 1.62 | 2.55 | 5.7 | 3.18 | 5.82 | 1.41 | 2.57
CGTCCAAGGTCAAGGTCAGCGAAAGAGACTCGAA | 3.83 | 4.71 | 0.201 | -0.753 | 3.43 | 4.67 | 0.58 | 4.95 | 0.668 | 5.52
CGAACTAGGTCAGAACAGGACAGTGAAGGATGAT | 7.21 | 6.92 | 1.26 | 0.744 | 0.92 | 0.787 | -0.0517 | 0.927 | 0.693 | 2.77
